Broadly, the Inhibition is the relative decrease from the control value, in per cent.

For part of these data: Measured potencies and affinities stand elsewhere.

One test has as its system Staphylococcus aureus. The test is described as follows: Antibacterial activity against Staphylococcus aureus MRSA ATCC 43300 (CO-ADD:GP_020); MIC in CAMBH media using NBS plates, by Resazurin F(560/590). It is filed as functional. As to conditions: Concentration 20 uM, ASSAY_TEST Inhibition of Bacterial Growth, detection method Resazurin, Fluorescence (ex560/em590), MEDIA CAMHB, plate type 384well, CORNING #3640, time 18 hr.

For another test, the system named is Acinetobacter baumannii. The test is described as follows: Antibacterial activity against Acinetobacter baumannii ATCC 19606 (CO-ADD:GN_034); MIC in CAMBH media using NBS plates, by Resazurin F(560/590). It is filed as functional. Particulars: Concentration 20 uM, ASSAY_TEST Inhibition of Bacterial Growth, detection method Resazurin, Fluorescence (ex560/em590), MEDIA CAMHB, plate type 384well, CORNING #3640, time 18 hr.

For another test, the system named is Escherichia coli. In words: Antibacterial activity against Escherichia coli ATCC 25922 (CO-ADD:GN_001); MIC in CAMBH media using NBS plates, by Resazurin F(560/590). It is filed as functional. Particulars: Concentration 20 uM, ASSAY_TEST Inhibition of Bacterial Growth, detection method Resazurin, Fluorescence (ex560/em590), MEDIA CAMHB, plate type 384well, CORNING #3640, time 18 hr. (Resazurin is reduced to fluorescent resorufin, in cell work by metabolically active cells.)

The subject of another test is Klebsiella pneumoniae. As to conditions: Concentration 20 uM; ASSAY_TEST Inhibition of Bacterial Growth; detection method Absorption (OD600); MEDIA CAMHB; plate type 384well; NBS; CORNING #3640; time 18 hr.
A further test deals with Candida albicans. As to conditions: 20 µM.
For a further test, the system named is Cryptococcus neoformans. Particulars: Concentration 20 uM; ASSAY_TEST Inhibition of Fungal Growth; detection method Resazurin; Absorption (OD600-OD570); plate type 384well; NBS; CORNING #3640.

Turning to `O=[N+]([O-])c1cc([As](=O)(O)c2ccc(O)c([N+](=O)[O-])c2)ccc1O`, the Inhibition is 9.78% with Staphylococcus aureus; 5.09% with Acinetobacter baumannii; 4.17% in the test on Escherichia coli; 5.87% with Klebsiella pneumoniae; -1.08% with Candida albicans; -7.3% in the test with Cryptococcus neoformans.
Turning to `CC(Cc1ccccc1)NC(N)=O` (stereo not given), the Inhibition with Staphylococcus aureus was 1.52%; in the test on Acinetobacter baumannii, -11.77%; in the test on Escherichia coli, 14.19%; in the test on Klebsiella pneumoniae, 16.63%; in the test with Candida albicans, 1.15%; with Cryptococcus neoformans it was -7.14%.
For `CN(C)C1CCc2[nH]c3c(F)cc(F)cc3c2C1` (stereo not given) [FLUCINDOLE], the Inhibition was 8.89% with Staphylococcus aureus; 9.46% with Acinetobacter baumannii; 1.82% with Escherichia coli; 23.22% in the test on Klebsiella pneumoniae; 2.28% in the test with Candida albicans; -13.31% in the test with Cryptococcus neoformans.
On to `CN1C2CCC1[C@@H](COC(=O)c1ccccc1)[C@@H](O)C2` (stereo not given in full), for which the Inhibition in the test on Staphylococcus aureus is 0.35%; in the test on Acinetobacter baumannii it was 15.38%; in the test with Escherichia coli, -10.56%; with Klebsiella pneumoniae, 17.19%; in the test with Candida albicans, 4.47%; with Cryptococcus neoformans, -7.25%.
As to `COc1ccc2c(c1)NP(=S)(Oc1ccccc1)N2` (stereo not given), the Inhibition with Staphylococcus aureus was -0.02%; in the test with Acinetobacter baumannii, 7.67%; with Escherichia coli, -4.02%; in the test on Klebsiella pneumoniae it was 16.19%; with Candida albicans, 18.7%; in the test on Cryptococcus neoformans it was 0.61%.
Regarding `CN1C(=O)CC[C@@]2(C)C1=CC[C@@H]1[C@@H]2CC[C@@]2(C)[C@H]1CC[C@]2(C)O`, the Inhibition with Staphylococcus aureus was 8.7%; in the test on Acinetobacter baumannii it was -5.24%; with Escherichia coli, 22.22%; in the test with Klebsiella pneumoniae, 11.27%; in the test on Candida albicans, -0.13%; in the test on Cryptococcus neoformans, -18.95%.
With `Cc1cc(OCCN2CC2)c2ccccc2n1`, the Inhibition in the test on Staphylococcus aureus is 14.36%; in the test with Acinetobacter baumannii it was -8.46%; in the test with Escherichia coli, 11.83%; with Klebsiella pneumoniae, 5.11%; in the test on Candida albicans it was -2.14%; in the test with Cryptococcus neoformans, -8.85%.
Consider `COc1ccccc1[As](=O)(O)CC(O)COc1ccc(Cl)cc1Cl` (stereo not given), for which the Inhibition in the test with Staphylococcus aureus was 12.48%; in the test with Acinetobacter baumannii, -14.57%; in the test on Escherichia coli, 17.37%; in the test with Klebsiella pneumoniae it was 8.74%; in the test with Candida albicans, -1.45%; in the test with Cryptococcus neoformans it was -2.68%.
On to `Cc1ccc2cc3c(ccc4ccccc43)c3c2c1CC3` [3-METHYLCHOLANTHRENE], for which the Inhibition in the test on Staphylococcus aureus is 32.91%; in the test on Acinetobacter baumannii, -6.45%; in the test with Escherichia coli it was 10.1%; with Klebsiella pneumoniae it was -1.21%; in the test with Candida albicans, 1.03%; in the test on Cryptococcus neoformans it was 3.35%.
For `c1ccc2c(c1)Sc1ccccc1N2CC1CN2CCC1CC2` (stereo not given) [MEQUITAZINE], the Inhibition in the test on Staphylococcus aureus was 31.62%; in the test on Acinetobacter baumannii it was 2.18%; in the test on Escherichia coli, 10.66%; with Klebsiella pneumoniae it was 26.05%; in the test with Candida albicans it was 3.26%; in the test with Cryptococcus neoformans, -3.37%.
On to `O=C(O)CCCC[C@@H]1SC[C@@H]2NC(=O)N[C@@H]21` [BIOTIN], for which the Inhibition in the test with Staphylococcus aureus was 10.18%; in the test with Acinetobacter baumannii, -16.1%; in the test on Escherichia coli, 8.51%; in the test with Klebsiella pneumoniae, 5.79%; in the test on Candida albicans, 1.63%; in the test on Cryptococcus neoformans, -9.23%.
Turning to `ClC1=C(Cl)C(Cl)=C(Cl)C1=C/C=C/c1ccccc1`, the Inhibition in the test with Staphylococcus aureus is -15.24%; with Acinetobacter baumannii, -5.13%; in the test with Escherichia coli, -15.65%; with Klebsiella pneumoniae, 6.7%; in the test on Candida albicans, 5.69%; with Cryptococcus neoformans it was 2.88%.
With `O=C1C[C@@H]2OCC=C3C[N+]4([O-])CC[C@]56c7ccccc7N1[C@H]5[C@H]2[C@H]3C[C@@H]64` (stereo not given in full), the Inhibition in the test with Staphylococcus aureus is -3.57%; with Acinetobacter baumannii, -14.45%; in the test with Escherichia coli, 1.56%; in the test on Klebsiella pneumoniae, 13.5%; in the test on Candida albicans, 3.06%; in the test on Cryptococcus neoformans it was -6.02%.
Take `OCC1CN1C1CCCCC1` (stereo not given): the Inhibition was -3.39% in the test on Staphylococcus aureus; -14.33% with Acinetobacter baumannii; 0.67% in the test on Escherichia coli; 26.1% in the test with Klebsiella pneumoniae; 2.25% in the test with Candida albicans; -2.3% in the test with Cryptococcus neoformans.
For `O=C(NC(=O)c1c(F)cccc1F)Nc1cc(Cl)c(F)c(Cl)c1F` [TEFLUBENZURON], the Inhibition in the test on Staphylococcus aureus is 1.58%; in the test with Acinetobacter baumannii, -16.27%; in the test with Escherichia coli, 15.1%; with Klebsiella pneumoniae it was 2.21%; with Candida albicans, -1.38%; with Cryptococcus neoformans, -2.13%.
For the compound `CC(=O)O.CCC(N)Cc1c[nH]c2ccccc12` (stereo not given) [ETRYPTAMINE ACETATE], the Inhibition with Staphylococcus aureus is 10.71%; with Acinetobacter baumannii, -7.1%; with Escherichia coli, 6.98%; in the test with Klebsiella pneumoniae it was 14.32%; in the test with Candida albicans it was 2.48%; in the test on Cryptococcus neoformans it was -7.72%.
With `COc1cccc2c1C(=O)c1c(O)c3c(c(O)c1C2=O)C[C@@](O)(/C(C)=N\O)C[C@@H]3OC1CC(N)C(O)C(C)O1.Cl` (stereo not given in full), the Inhibition in the test on Staphylococcus aureus was -16.23%; with Acinetobacter baumannii, -1.97%; in the test with Escherichia coli, 2.23%; with Klebsiella pneumoniae, 11.93%; with Candida albicans, -6.16%; with Cryptococcus neoformans, -5.57%.
As for `Cc1ccc(N2C(=O)C(=CN)C(=O)N(c3ccc(C)cc3)C2=O)cc1`, the Inhibition in the test on Staphylococcus aureus was 17.58%; with Acinetobacter baumannii, 4.93%; in the test on Escherichia coli, 4.14%; with Klebsiella pneumoniae, 11.65%; in the test on Candida albicans, -1.3%; in the test on Cryptococcus neoformans, -7.68%.
For the compound `O=C1/C(=C\c2ccccc2)C2OCC=C3CN4CCC56c7ccccc7N1C5C2C3CC46` (stereo not given), the Inhibition is 33.46% in the test with Staphylococcus aureus; -0.22% in the test on Acinetobacter baumannii; 16.65% in the test with Escherichia coli; 12.64% in the test on Klebsiella pneumoniae; -0.43% in the test on Candida albicans; -4.36% in the test on Cryptococcus neoformans.
Consider `CCOP(=O)(OCC)/C(C#N)=C/c1ccc(Br)cc1`, for which the Inhibition in the test on Staphylococcus aureus was 9.27%; in the test with Acinetobacter baumannii, 13.14%; in the test on Escherichia coli it was 8.82%; in the test on Klebsiella pneumoniae, 9.61%; with Candida albicans, 2.02%; in the test on Cryptococcus neoformans it was -11.15%.
Consider `c1cnc2c(c1)ccc1ncccc12`, for which the Inhibition in the test on Staphylococcus aureus is 9.5%; in the test with Acinetobacter baumannii, -5.64%; in the test on Escherichia coli, 9.97%; with Klebsiella pneumoniae, 12.45%; in the test with Candida albicans it was 0.86%; in the test on Cryptococcus neoformans, -4.19%.
As for `O=C(CF)N(O)c1ccc(/C=C/c2ccccc2)cc1`, the Inhibition was -10.86% with Staphylococcus aureus; -11.91% in the test with Acinetobacter baumannii; 10.97% in the test on Escherichia coli; 1.67% in the test with Klebsiella pneumoniae; 12.6% with Candida albicans; -7.92% with Cryptococcus neoformans.
Take `CCN(CC)c1ccc(C=C2C(=O)NC(=S)NC2=O)cc1`: the Inhibition in the test on Staphylococcus aureus was -20.45%; in the test with Acinetobacter baumannii it was -4.05%; in the test on Escherichia coli it was -18.35%; in the test with Klebsiella pneumoniae, 3.93%; with Candida albicans it was 19.4%; with Cryptococcus neoformans, 12.5%.
In the case of `Cc1c(CCN)ccc2c1[nH]c1ccccc12`, the Inhibition with Staphylococcus aureus was 5.19%; in the test on Acinetobacter baumannii, -3.14%; in the test with Escherichia coli, 0.87%; with Klebsiella pneumoniae it was 4.23%; in the test on Candida albicans, 0.65%; in the test on Cryptococcus neoformans, -5.14%.
Turning to `Cc1ccc2c(c1)Oc1ccccc1N=C2`, the Inhibition in the test on Staphylococcus aureus was 14.17%; in the test on Acinetobacter baumannii, 5.41%; in the test on Escherichia coli, -0.47%; in the test with Klebsiella pneumoniae it was 8.46%; with Candida albicans, 8.51%; with Cryptococcus neoformans, -3.65%.

Source of the values: ChEMBL document CHEMBL4296182, “CO-ADD screening of NIH NCI Diversity Set V”.
